# Source: PubChem BioAssay
# The source made the active and inactive calls.
# Tests used:
# Albumin (Bos taurus) = Albumin (Bos taurus) (UniProt P02769); experiment: compounds binding labelled BSA control protein – biochemical, small-molecule microarray, Alexa647 label, 635/667 nm fluorescence, artefact control for SMM control protein annotation, profiling panel (AID 1118); settings: BSA-A647 binding, fluorescence 635 nm, higher = more signal;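 further: score merges 667 nm emission intensity and signal-to-noise per printed compound spot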
# [1] = probe aXIP binding to arrayed compounds – biochemical, NeuroSMM set, 635/667 nm fluorescence, primary screen (AID 1119); settings: small-molecule microarray; higher = more signal, called active from +8 up or from −8 down unless noted;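 further: probe is the protein aXip251-270 applied at 1 µg/mL to compound-printed slides; binding of probe to printed compounds measured as 667 nm fluorescence plus signal to noise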
# [2] = probe aNOTCH3 binding on compound microarray – biochemical, small-molecule microarray, 635/667 nm fluorescence, primary screen (AID 1120); settings: higher = more signal; small-molecule microarray, probe aNOTCH3, fluorescence unless noted;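 further: probe is a biotin-tagged antibody raised against NOTCH3 rather than NOTCH3 protein; score merges spot fluorescence near 667 nm with spot signal to noise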
# [3] = probe aNOTCH2 binding on compound microarray – biochemical, small-molecule microarray, 635/667 nm fluorescence, primary screen (AID 1121); settings: higher = more signal; small-molecule microarray, probe aNOTCH2, fluorescence unless noted;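 further: score merges feature fluorescence read at 667 nm with its signal to noise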
# [4] = molecular target: Carbonic anhydrase 2 (Homo sapiens) (UniProt P00918); experiment: compounds binding carbonic anhydrase 2 – biochemical, small-molecule microarray, Alexa647-labelled CAII, profiling panel (AID 1122); settings: CAII-A647 binding fluorescence, higher = more signal
# [5] = COS7 lysate on small-molecule microarray, probe aHis, 635 nm (AID 1123); settings: higher = more signal; small-molecule microarray, COS7 cell lysate, probe aHis, fluorescence unless noted;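 further: z-score combines 667nm fluorescence intensity with signal-to-noise per printed compound spot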
# [6] = probe aLAP1 signal on lysate-treated microarray – cell lysate, small-molecule microarray, COS7 lysate, primary screen (AID 1124); settings: higher = more signal; small-molecule microarray, COS7 cell lysate, probe aLAP1, fluorescence unless noted;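 further: lysate comes from COS7 cells expressing LAP1 and is applied at 0.3 µg/mL; score merges spot fluorescence near 667 nm with signal-to-noise over triplicate slides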
# Sam68 (KHDRBS1) = experiment: compounds binding KHDRBS1 protein – biochemical, small-molecule microarray, 635 nm fluorescence, primary screen (AID 1125); settings: higher = more signal;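 further: score merges 667 nm channel intensity with signal to noise over triplicate slides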
# [7] = tested on: Chordin-like protein 2 (CHRDL2); experiment: compounds binding chordin-like 2 – biochemical, small-molecule microarray, 635 nm fluorescence, primary screen (AID 1126); settings: fluorescence 635 nm, higher = more signal;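 further: printed compound slides probed with Chrdl2 protein at 4 µg/mL for 1 h at 4 C; score merges 667 nm emission intensity with signal to noise over three replicate slides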
# [8] = molecular target: Concanavalin-A (Canavalia ensiformis) (UniProt P02866); experiment: compounds binding concanavalin A lectin – biochemical, small-molecule microarray, Alexa647 label, 635 nm, artefact control for SMM control protein annotation, primary screen (AID 1127); settings: ConA-A647 binding fluorescence, higher = more signal;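 further: z combines 667 nm emission intensity with signal-to-noise across three replicate slides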
# [9] = compounds binding Alexa647 anti-His antibody – biochemical, small-molecule microarray, 635 nm fluorescence, artefact control for SMM control protein annotation, primary screen (AID 1128); settings: higher = more signal;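 further: score merges feature fluorescence with signal-to-noise for each printed compound spot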
# [10] = tested on: Human papillomavirus type 1a E7 protein (residues 1-88); experiment: HPV1a E7 small-molecule binders, primary screen, biochemical, small-molecule microarray, residues 1-88, 635 nm (AID 1129); settings: small-molecule microarray binding, fluorescence 635 nm; higher = more signal
# [11] = molecular target: Focal adhesion kinase 1 (Homo sapiens) (UniProt Q05397); experiment: PTK2 protein binding on printed compound slides – biochemical, small-molecule microarray, 635/667 nm fluorescence, BSA, DTT, primary screen (AID 1130); settings: 635 nm fluorescence, higher = more signal;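 further: composite of spot emission at 667 nm and signal to noise over triplicate slides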
# [12] = tested on: Fibrinogen (Alexa647-labelled); experiment: Alexa647-fibrinogen binding to printed small molecules – biochemical, small-molecule microarray, 635/667 nm fluorescence, artefact control for SMM control-protein annotation, profiling panel (AID 1131); settings: fibrinogen-A647 binding fluorescence, higher = more signal;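 further: z-score merges 667 nm fluorescence with per-spot signal-to-noise over triplicate slides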
# [13] = molecular target: Follistatin (Homo sapiens) (UniProt P19883); experiment: FST protein binding to printed compounds – biochemical, small-molecule microarray, 635/667 nm fluorescence, primary screen (AID 1132); settings: 635 nm fluorescence, higher = more signal
# [14] = molecular target: Fibroblast growth factor 2 (Homo sapiens) (UniProt P09038); experiment: basic fibroblast growth factor binding to printed compounds – biochemical, small-molecule microarray, 635/667 nm fluorescence, primary screen (AID 1133); settings: FGF2, fluorescence 635/667, higher = more signal
# [15] = JC-1 mitochondrial potential readout, lung cancer cells – cell-based, A549, JC-1 fluorescence, basal, 24 h, 100 nL, profiling panel (AID 1138); settings: higher = more signal;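 further: A549 lung adenocarcinoma cells under basal conditions with no added stimulus; test concentration not given here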
# Lefty1 = Lefty1 protein binding to printed compounds – biochemical, small-molecule microarray, 635/667 nm fluorescence, primary screen (AID 1139); settings: fluorescence 635/667, higher = more signal
# [16] = tested on: wheat germ agglutinin (Triticum aestivum), Alexa647-labelled; experiment: Alexa647-WGA lectin binding to printed small molecules – biochemical, small-molecule microarray, 635/667 nm fluorescence, artefact control for SMM control-protein annotation, profiling panel (AID 1140); settings: WGA-A647 binding, 635 nm fluorescence, higher = more signal;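 further: score merges 667 nm feature emission with signal to noise over triplicate slides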
# [17] = molecular target: Luciferin 4-monooxygenase (Photinus pyralis) (UniProt P08659); experiment: inhibition of purified Photinus pyralis luciferase – biochemical, luminescence, purified enzyme, 2006 set, primary screen (AID 1141); settings: purified firefly luciferase, SteadyGlo luminescence, 30 min; higher = more signal, called active from +8 up or from −8 down unless noted;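 further: cell-free assay with purified firefly luciferase at 100 ng per well in PBS; test concentration not given here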
# Luciferin 4-monooxygenase (Photinus pyralis), sequence (P08659 whole entry, looked up): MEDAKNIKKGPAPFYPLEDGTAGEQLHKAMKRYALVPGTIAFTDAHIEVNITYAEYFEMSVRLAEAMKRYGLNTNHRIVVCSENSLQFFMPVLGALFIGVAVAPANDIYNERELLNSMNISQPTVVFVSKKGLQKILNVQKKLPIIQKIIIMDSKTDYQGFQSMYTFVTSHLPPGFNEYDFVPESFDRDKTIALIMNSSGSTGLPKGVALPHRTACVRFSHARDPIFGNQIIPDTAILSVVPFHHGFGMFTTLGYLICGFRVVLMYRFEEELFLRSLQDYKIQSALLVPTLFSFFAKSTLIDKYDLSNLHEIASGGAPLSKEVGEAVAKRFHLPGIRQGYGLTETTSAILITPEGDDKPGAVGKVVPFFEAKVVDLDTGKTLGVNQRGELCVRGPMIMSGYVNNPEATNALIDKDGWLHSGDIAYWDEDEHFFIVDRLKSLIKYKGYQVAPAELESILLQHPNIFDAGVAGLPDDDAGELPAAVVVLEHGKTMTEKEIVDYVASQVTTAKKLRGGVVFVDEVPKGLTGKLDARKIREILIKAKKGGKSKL
# Concanavalin-A (Canavalia ensiformis), sequence (P02866 whole entry, looked up): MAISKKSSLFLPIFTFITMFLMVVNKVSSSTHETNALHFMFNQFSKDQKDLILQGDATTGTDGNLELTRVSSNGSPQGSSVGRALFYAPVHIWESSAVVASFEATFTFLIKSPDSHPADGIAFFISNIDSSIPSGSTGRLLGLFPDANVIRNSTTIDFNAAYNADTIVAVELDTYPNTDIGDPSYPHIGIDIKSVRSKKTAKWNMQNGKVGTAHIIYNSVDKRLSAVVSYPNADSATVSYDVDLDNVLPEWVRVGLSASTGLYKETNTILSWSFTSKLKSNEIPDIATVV
# Fibroblast growth factor 2 (Homo sapiens), sequence (P09038 whole entry, looked up): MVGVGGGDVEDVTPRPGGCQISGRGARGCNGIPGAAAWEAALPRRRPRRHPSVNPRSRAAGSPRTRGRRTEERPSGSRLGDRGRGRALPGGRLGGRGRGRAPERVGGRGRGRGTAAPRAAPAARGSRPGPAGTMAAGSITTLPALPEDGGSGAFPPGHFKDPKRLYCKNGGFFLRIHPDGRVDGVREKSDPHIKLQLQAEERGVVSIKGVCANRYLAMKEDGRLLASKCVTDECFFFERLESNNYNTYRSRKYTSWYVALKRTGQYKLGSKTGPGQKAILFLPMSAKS
# Albumin (Bos taurus), sequence (P02769 whole entry, looked up): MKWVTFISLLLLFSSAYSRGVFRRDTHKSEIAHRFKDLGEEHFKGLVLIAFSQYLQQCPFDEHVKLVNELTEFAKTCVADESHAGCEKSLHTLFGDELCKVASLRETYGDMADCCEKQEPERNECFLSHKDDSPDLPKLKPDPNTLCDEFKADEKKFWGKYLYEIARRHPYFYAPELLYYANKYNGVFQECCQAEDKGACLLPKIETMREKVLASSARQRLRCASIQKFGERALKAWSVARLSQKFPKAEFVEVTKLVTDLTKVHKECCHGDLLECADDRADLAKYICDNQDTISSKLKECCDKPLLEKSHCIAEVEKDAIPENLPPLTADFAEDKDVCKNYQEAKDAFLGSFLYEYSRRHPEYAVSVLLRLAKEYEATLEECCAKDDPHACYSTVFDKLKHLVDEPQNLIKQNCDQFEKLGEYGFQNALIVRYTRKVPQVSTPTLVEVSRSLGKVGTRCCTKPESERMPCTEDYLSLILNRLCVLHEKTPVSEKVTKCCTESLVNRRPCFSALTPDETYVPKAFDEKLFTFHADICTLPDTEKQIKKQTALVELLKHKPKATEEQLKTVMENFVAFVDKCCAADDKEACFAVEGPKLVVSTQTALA
# Follistatin (Homo sapiens), sequence (P19883 whole entry, looked up): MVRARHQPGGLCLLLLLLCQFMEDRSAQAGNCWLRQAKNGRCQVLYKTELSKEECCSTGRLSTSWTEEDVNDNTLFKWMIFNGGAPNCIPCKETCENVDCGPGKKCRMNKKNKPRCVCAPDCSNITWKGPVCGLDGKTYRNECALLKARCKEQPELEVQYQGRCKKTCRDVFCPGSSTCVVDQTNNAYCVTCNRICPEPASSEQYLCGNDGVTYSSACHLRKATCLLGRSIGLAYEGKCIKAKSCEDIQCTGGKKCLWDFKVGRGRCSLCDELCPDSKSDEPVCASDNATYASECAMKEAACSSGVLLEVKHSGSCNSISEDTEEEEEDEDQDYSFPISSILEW
# Focal adhesion kinase 1 (Homo sapiens), sequence (Q05397 whole entry, looked up): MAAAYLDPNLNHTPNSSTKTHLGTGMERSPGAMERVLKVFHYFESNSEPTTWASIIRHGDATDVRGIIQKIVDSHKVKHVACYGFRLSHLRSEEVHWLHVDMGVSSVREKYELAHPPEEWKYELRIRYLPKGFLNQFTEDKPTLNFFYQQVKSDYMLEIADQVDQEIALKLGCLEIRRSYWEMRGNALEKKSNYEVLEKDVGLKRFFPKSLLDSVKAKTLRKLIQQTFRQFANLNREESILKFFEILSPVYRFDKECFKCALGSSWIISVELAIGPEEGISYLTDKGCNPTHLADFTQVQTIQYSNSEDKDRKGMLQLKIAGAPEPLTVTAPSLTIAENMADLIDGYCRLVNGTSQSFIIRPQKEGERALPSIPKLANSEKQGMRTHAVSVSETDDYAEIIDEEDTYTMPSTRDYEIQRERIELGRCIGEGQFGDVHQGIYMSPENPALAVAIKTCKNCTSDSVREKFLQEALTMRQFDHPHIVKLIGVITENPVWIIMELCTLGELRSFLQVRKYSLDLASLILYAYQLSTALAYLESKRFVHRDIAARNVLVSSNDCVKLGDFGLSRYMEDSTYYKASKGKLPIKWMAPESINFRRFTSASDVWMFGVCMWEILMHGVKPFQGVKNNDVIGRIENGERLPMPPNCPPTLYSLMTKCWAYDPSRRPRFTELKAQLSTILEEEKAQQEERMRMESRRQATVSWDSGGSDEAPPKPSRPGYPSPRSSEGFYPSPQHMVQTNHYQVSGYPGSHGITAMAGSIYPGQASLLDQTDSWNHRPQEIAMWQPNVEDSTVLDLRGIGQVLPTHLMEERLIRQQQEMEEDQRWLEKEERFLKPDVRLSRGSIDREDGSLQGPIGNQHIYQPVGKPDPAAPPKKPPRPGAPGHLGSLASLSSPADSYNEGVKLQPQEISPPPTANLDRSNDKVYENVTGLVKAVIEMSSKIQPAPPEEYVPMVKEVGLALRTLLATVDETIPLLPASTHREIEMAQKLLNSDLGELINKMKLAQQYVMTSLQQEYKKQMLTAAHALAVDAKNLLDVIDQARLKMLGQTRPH
Compound,composite z-score (Albumin (Bos taurus)),composite Z-score [1],composite z-score [2],composite z-score [3],composite z-score [4],composite z-score [5],composite z-score [6],composite z-score (Sam68 (KHDRBS1)),composite z-score [7],composite z-score [8],composite z-score [9],composite z-score [10],composite z-score [11],composite z-score [12],composite z-score [13],composite z-score [14],z-score [15],composite z-score (Lefty1),composite z-score [16],z-score [17]
CCOC(=O)[C@H]1CC=C2C(=O)Oc3ccccc3[C@@H]21,0.445,-0.123 (inactive),-0.126,-0.162,0.568,0.468,1.3,-0.491,-0.94,0.122,2.35,-0.268,0.374,-0.192,-0.628,-0.903,-0.955,-0.54,-0.351,1.32 (inactive)
COC(=O)C1(C)C=C2C(=C(C)C(=O)C2C)CN1 (stereo not given),0.395,0.727 (inactive),-0.219,0.0145,0.917,2.82,1.46,-0.326,-0.471,-2.16,0.207,0.111,0.885,-1.52,-0.0995,-0.755,-1.82,-0.868,-0.0605,2.34 (inactive)
c1ccc(-c2cc3c(nc2-c2ccccc2)CCNC3)cc1,0.525,-0.369 (inactive),0.103,-0.131,-0.301,-0.323,-0.171,-0.653,0.12,-0.269,-0.0778,-0.716,-0.0306,0.357,-0.444,0.0533,0.631,0.0391,0.326,-0.13 (inactive)
C[C@@H]1Cc2c(cnc3c2CN(C)CC3)CO1,-0.537,0.266 (inactive),-0.0902,-0.111,-0.0903,0.233,-0.268,-0.512,0.975,-1.28,-0.528,-0.336,0.391,-0.383,0.783,0.664,0.0621,1.27,-0.23,-0.345 (inactive)
COc1cc2c(cc1O)C=[N+](C)CC2,0.502,-0.296 (inactive),-0.0377,-0.133,0.329,-0.4,-0.93,-1.67,0.185,-1.48,1.02,-0.662,-0.0048,-1.32,0.469,1.17,1.28,0.495,-0.252,-0.556 (inactive)
C[C@H]1O[C@H]2C3=C(C(=O)[C@@H]4O[C@@H]4[C@@H]3O)[C@@H]1[C@@H]1[C@@H](C)OC=C3[C@@H](O)[C@H]4O[C@H]4C(=O)[C@]312,0.664,0.19 (inactive),-0.0947,-0.125,0.26,-0.393,-0.494,-1.77,-0.0769,-1.83,-0.652,-0.539,-0.27,-0.727,-0.72,-0.0771,0.344,-0.235,0.202,-1.61 (inactive)
COc1cc2c(cc1O)C(C)N(C)CC2 (stereo not given),0.122,0.104 (inactive),-0.0967,-0.0877,0.545,0.594,0.209,-1.24,-0.432,0.519,-0.0259,-1.17,-0.45,-0.227,-0.114,0.0683,0.599,-0.692,0.0591,-1.06 (inactive)
CCCC[C@@H]1C[C@H]1[C@@H](NP(=O)(c1ccccc1)c1ccccc1)c1ccc(Cl)cc1,0.708,0.198 (inactive),0.092,-0.0684,0.307,0.807,-0.162,-0.331,-0.226,0.302,1.23,-0.212,0.343,-0.741,-1.38,-0.748,0.179,-1.83,0.319,0.183 (inactive)
C=C(CC1(C(C)NP(=O)(c2ccccc2)c2ccccc2)CC1)c1ccccc1 (stereo not given),0.314,-0.589 (inactive),0.143,0.038,0.596,3.14,0.425,1.18,-0.0819,0.711,2.95,1.25,0.788,0.94,0.3,-0.34,-0.147,0.0368,0.501,2.67 (inactive)
CCCc1cc2c(n1Cc1cccc(Cl)c1)C(C)C1CN(C(=O)c3ccccc3)C(C)(C(=O)OC)C21 (stereo not given),1.01,-0.244 (inactive),0.0372,0.0293,0.797,2.68,0.719,0.958,-1.94,0.298,2.37,1.23,1.16,0.989,-0.264,-1.1,1.95,-0.763,1.44,0.566 (inactive)
CCCC=C(CCC)[C@@H](NP(=O)(c1ccccc1)c1ccccc1)c1ccccc1,0.377,0.655 (inactive),0.0873,-0.053,-0.0222,0.122,-0.264,0.986,-0.141,1.07,0.0583,1.03,0.206,0.819,0.139,0.407,1.23,0.169,0.207,1.19 (inactive)
CCc1cc2c(nc1CC)CCN(CCC(C)=NOC)C2,0.802,0.154 (inactive),0.256,-0.0028,0.639,0.45,1.21,0.92,0.639,-0.426,3.12,0.422,-0.128,-0.15,1.24,0.294,0.268,0.861,-0.141,-0.773 (inactive)
CN1CCC(c2ccc(CO)cc2)=CC1c1cccs1 (stereo not given),-0.105,0.204 (inactive),0.956,-0.14,0.737,-0.563,0.179,-1.28,1.35,0.199,0.399,-0.668,0.903,-0.28,0.699,0.0576,0.389,1.35,0.244,-1.16 (inactive)
COC(=O)[C@@]1(Cc2ccccc2)[C@H]2c3cc(C(=O)N(C)C)n(C)c3C[C@H]2CN1C(=O)c1ccccc1,0.958,-0.183 (inactive),0.165,0.111,0.839,3.26,1.29,-0.299,-0.652,0.396,1.18,0.898,0.144,0.84,-0.21,0.125,-0.0935,-0.627,0.668,1.59 (inactive)
COC(=O)[C@H]1[C@H](c2ccccc2)C(=O)[C@]2(O)c3ccccc3O[C@@]12c1ccccc1,0.394,0.311 (inactive),0.0833,-0.199,-0.132,0.0246,-0.0474,0.198,0.263,0.711,-0.179,0.382,0.227,0.826,0.402,0.186,0.866,0.266,0.167,-1.9 (inactive)
OCc1ccc(C2=CC(c3cccs3)N(Cc3cccc(OC(F)(F)F)c3)CC2)cc1 (stereo not given),0.343,-0.375 (inactive),-0.0596,-0.115,0.197,0.609,-0.368,0.277,0.396,-0.426,2.04,-0.38,0.147,-0.365,0.663,0.108,0.944,0.704,0.173,-1.26 (inactive)
